Pol kappa inh = inhibitors of human DNA polymerase kappa | Q9UBT6 | purified Pol kappa, fluorescent DNA synthesis assay, 10 min | Potency, µM (highest dose often 107 µM), inactives show top-dose activity, negative = inhibition, usual class: inhibitors | 400,000 tested, 0.53% active; further: on the % scale 0 is the no-effect control and ±100 the full control effect
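Kinetic fluorescence screen: compound preincubated 15 min RT with 10 nM enzyme; 50 nM substrate (final) initiates; reads at 0/10 min.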
Pol iota inh = inhibitors of human DNA polymerase iota; Q9UNA4; Pol iota fluorescent replication assay, 10 min; Potency, µM (doses to about 115 µM), without a hit: at the top dose activity, negative = inhibition, most hits filed as inhibitors; 390,000 tested, 1% active
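Fluorescent replication assay read twice, at 0 min and 10 min after adding 50 nM (final) substrate. Enzyme (10 nM) and compounds were first incubated 15 min at room temperature; enzyme-free buffer wells were negative controls.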
Pol eta inh = inhibitors of human DNA polymerase eta | Q9Y253 | recombinant Pol eta, fluorescent DNA replication assay | Potency, µM (highest dose often 114 µM), for the others: at the highest dose activity change, negative = inhibition, hits mostly inhibitors | 390,000 tested, 1.2% active; further: on the % scale 0 is the no-effect control and ±100 the full control effect
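Fluorescent replication assay: 50 nM final substrate added after a 15 min room-temperature compound preincubation with 10 nM enzyme. Signal taken at 0 min and again at 10 min.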
WRN inhibitor = WRN helicase (human) inhibition; Potency, µM (doses to about 114 µM), without a hit: at the top dose activity change, negative = inhibition, actives largely listed as inhibitors; WRN helicase unwinding, fluorescent forked duplex, kinetic; 360,000 tested, 0.46% active; further: on the % scale 0 is the no-effect control and ±100 the full control effect; nearly all actives have a fitted effect of over 55% in size
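Screening of the MLSMR collection measured strand separation of a quenched forked DNA duplex (100 nM) by 20 nM WRN with 2 mM ATP, all final. Compounds were preincubated with enzyme 15 min at room temperature.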
POLB inh = inhibitors of human DNA polymerase beta. P06746. 340,000 tested, 1.3% active. Pol beta primer extension/strand displacement, fluorescence kinetic. Potency, µM (series often up to 114 µM), without a hit: at the top dose activity change, negative = inhibition, actives largely listed as inhibitors; further: on the % scale 0 is the no-effect control and ±100 the full control effect
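Preincubation: enzyme (10 nM) with compound, 15 min, RT. Reaction: substrate added to 50 nM final. Reads: 0 and 10 min. Analysis: normalized, Hill fit.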
L3MBTL1 block = blocks human L3MBTL1. Potency, µM (series often up to 57.1 µM), for inactives: at the highest dose activity, negative = inhibition, actives largely listed as inhibitors. 230,000 tested, 0.66% active. Q9Y468. AlphaScreen L3MBTL1–H3K9me1 peptide binding; further: on the % scale 0 is the no-effect control and ±100 the full control effect; nearly all actives have a fitted effect of over 60% in size
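L3MBTL1 50 nM + b-AHA-H3(1-15)K9me1 75 nM, 30 min RT; compound added, 30 min RT; streptavidin donor/Ni-chelate acceptor beads 10 ug/mL each final, 30 min RT dark; AlphaScreen read.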
Starred values were filed as active, the others as inactive; ? = inconclusive; . = no result shown; ! = not active in a repeat; [ ] = remark or other dose. This is a sample that favours compounds with a hit; in the whole collection about 2.5% have one here. The call rests on the fitted dose curve; in most records, active means well fitted curve in the direction sought with a large enough effect; inconclusive means small, poorly fitted or top-dose-only effect, or another doubt; inactive means no such curve, though single readings can be large; an effect the other way counts as inactive or inconclusive. Potency means the concentration at half of the fitted maximal effect.

SMILES	Pol kappa inh	Pol iota inh	Pol eta inh	WRN inhibitor	POLB inh	L3MBTL1 block
O=C(N/N=C/c1ccc([N+](=O)[O-])o1)c1cc(-c2ccncc2)nc2ccccc12	?	?	89µM*	-11%[57.1 µM]	?	-18%
CNc1ccccc(C(=O)/C=C/c2ccccc2OC)c1=O	-17%	?	14µM*	?	50µM*	-5%
CN(c1ccc(-c2csc(NC(=O)C3CC(=O)N(Cc4ccco4)C3)n2)cc1)S(C)(=O)=O (stereo not drawn)	?	45µM*	50µM*	-14%	.	-23%
CCc1ccc(C(=O)c2cn(CC(=O)Nc3ccc(OC)cc3)c3cc4c(cc3c2=O)OCO4)cc1	-1%	27%	-7%	.	?	.
COc1ccc(C2CC(c3cccs3)=NN2C(=O)CSc2nc(=O)n3ccc(C)cc3n2)cc1 (stereo not drawn)	-25%	22µM*	?	-4%[11.6 µM]	.	-9%
CCCNC(=O)NC(=O)COC(=O)c1oc2ccc(OCC)cc2c1C	-6%	-8%	-17%	2%	1%	.
COc1ccc(NC(=O)c2c(NC(=O)Cc3ccccc3)sc3c2CCCC3)cc1	7%	?	-10%	.	-10%	.
CCCSc1cc(N2CCOCC2)nc(-c2ccccc2Cl)n1	-6%	-5%	-10%	-2%	79µM*	.
CC1(C(=O)NS(=O)(=O)c2ccc(F)cc2F)CCN1C(=O)CC1CCCCC1 (stereo not drawn)	.	.	.	-7%	.	.
CC1CCCC(C)N1C(=O)COC(=O)c1cc([N+](=O)[O-])ccc1N1CCOCC1 (stereo not drawn)	0%	4%	-8%	1%	.	1%
COc1ccc(-n2nc3c(N4CCC(C(=O)NCc5ccccc5C)CC4)nnc(C)c3c2C)cc1	-28%	?	4%	-7%[11.6 µM]	79µM*	8%
O=C(c1cc(-c2cccc(Br)c2)nc2ccccc12)N1CCCC1	-24%	?	-17%	-14%	22µM*	.
O=C(NNC(=O)c1cc2cc(OC(F)(F)F)ccc2[nH]1)c1cccc(C(F)(F)F)c1	-15%	13%	-6%	-16%	-29%	7%
CC1(C(=O)N2Cc3ccccc3C2)CCN1C(=O)C1(c2ccccc2)CC1 (stereo not drawn)	.	.	.	0%	.	.
O=c1/c(=C/c2ccco2)sc2nc(-c3ccccc3Br)nn12	79µM*	?	16µM*	?	35µM*	?
O=C(NC(=S)Nc1ccc(S(=O)(=O)Nc2nccs2)cc1)c1ccc(Br)o1	-21%	?	11%	2%	3%	.
O=C(CSc1ccc(-c2ccco2)nn1)c1cccc([N+](=O)[O-])c1	?	13µM*	?	-32%[57.1 µM]	28µM*	-12%
COc1cccc(/C=N/NC(=O)c2cc(-c3cccn3C)n[nH]2)c1	?	?	?	1%	35µM*	-26%
O=C(O)c1ccc(S(=O)(=O)c2ccccc2C(=O)O)c([N+](=O)[O-])c1	-2%	-15%	8%	2%	?	.
COc1ccc(S(=O)(=O)N2CCC(C(=O)N[C@H](C(=O)NCc3ccncc3)C(C)C)CC2)cc1	2%	49%	-6%	1%	53%	.
Cc1cccn2c(=O)c3cc(C#N)c(=NC(=O)c4cccs4)n(CC(C)C)c3nc12	6%	18%	13%	0%	-8%	2%
CC(NC(=O)COc1ccc(/C=N/NC(=O)C(=O)Nc2ccccc2Br)cc1)c1ccccc1 (stereo not drawn)	9%	?	?	-16%	32µM*	4%
N[C@@H](Cc1cc(CP(=O)(O)O)cc(-c2ccccc2Cl)c1)C(=O)O	21µM*	.	.	.	.	.
Cc1cc(C)c(C#N)c(OCC2CCCO2)n1 (stereo not drawn)	.	.	.	10%[57.1 µM]	.	.
Nc1c(C(=O)Nc2nc3ccccc3s2)sc2nc(-c3cccs3)ccc12	?	32µM*	89µM*	?	-123%	43%
SMILES	Pol kappa inh	Pol iota inh	Pol eta inh	WRN inhibitor	POLB inh	L3MBTL1 block
CC(=O)c1cc2c(cc1N(C(=O)c1ccco1)C(C(=O)NC1CCCC1)c1ccccc1F)OCO2 (stereo not drawn)	-5%	102%	-12%	8%	28%	.
CC1CCN2c3ccccc3CC3(C(=O)OC(C)(C)OC3=O)C2C1 (stereo not drawn)	0%	?	.	.	.	.
O=C1NC2c3c(I)sc(I)c3C(=O)C2O1 (stereo not drawn)	-25%	-4%	4%	-10%	.	.
O=C(O)CCN1C(=O)/C(=C\c2cccc(OCC(=O)Nc3ccc(Cl)cc3)c2)SC1=S	?	?	1%	-32%	56µM*	-26%
COc1ccc(CNC(=O)Nc2cn(CC(C)C)c(=O)c3ccccc23)c(OC)c1	-1%	22µM*	-16%	.	31%	.
COc1ccccc1OCC(=O)Nc1ccc2c(c1)OCO2	-25%	?	?	?	50µM*	.
Cc1ccc(N2CC(O)Cn3c2nc2c3c(=O)n(C)c(=O)n2C)cc1 (stereo not drawn)	-15%	?	2%	0%	28%	.
CCC(C)NCCOc1cccc(Br)c1 (stereo not drawn)	-9%	21%	-13%	-1%	8%	4%
Cc1nnc(SCc2ccc(CSc3nnc(C)c(=O)[nH]3)cc2)[nH]c1=O	-11%	?	79µM*	-11%[11.6 µM]	?	.
CCC(=O)N1CCc2cc(S(=O)(=O)CCC(=O)Nc3ccc(OC(F)(F)F)cc3)ccc21	-8%	6%	-8%	.	-9%	.
Cc1cccn2c(=O)c3cc(C#N)c(=NC(=O)c4ccccc4)n(Cc4ccco4)c3nc12	?	?	25µM*	50µM*!	.	.
Cc1ccc(Cl)cc1N1CCN(C(=O)CSc2cc(=O)n(C)c3ccccc23)CC1	-5%	-5%	-2%	.	16%	.
CC(C)(C)SC(=O)CC1NS(=O)(=O)OCC1NC(=O)OCC(Cl)(Cl)Cl (stereo not drawn)	4%	11%	-11%	7%	5%	2%
C=C(C)Cn1c(=O)c2c(nc3n2CCN3c2cc(C)cc(C)c2)n(C)c1=O	-6%	79µM*	-9%	.	-13%	.
O=C(O)c1cc(O)c2c(c1)[C@H]([C@H]1c3cc(C(=O)O)cc(O)c3C(=O)c3c(O[C@@H]4OC(CO)C(O)C(O)C4O)cccc31)c1cccc(O[C@@H]3OC(CO)C(O)C(O)C3O)c1C2=O (stereo partly drawn)	0.89µM*	.	.	.	.	.
CS(=O)(=O)N1CCN(c2ccc([N+](=O)[O-])c(NCc3ccccc3)c2)CC1	-3%	-2%	-12%	6%	5%	-5%
CCC(C(=O)NC1CCCC1)N(C(=O)c1snc(C(N)=O)c1N)c1ccc(OC)c(OC)c1 (stereo not drawn)	0%	67%	-4%	-6%	-24%	.
COC(=O)C1=C(O)/C(=C\c2ccc(CNC(=O)C(=O)Nc3ccc(C)c(C)c3)o2)N=C1C	-26%	?	22µM*	-13%[11.6 µM]	?	.
CC1(c2ccc3c(c2)OCCO3)NC(=O)N(CC(=O)Nc2ccccc2SCC#N)C1=O (stereo not drawn)	-9%	33%	-16%	-4%	.	2%
COC(=O)C1=C(N)Oc2cc(C)n(CCCn3ccnc3)c(=O)c2C1c1cccc(Cl)c1 (stereo not drawn)	-8%	6%	2%	-6%	-24%	.

Compound activity deposited in PubChem by National Center for Advancing Translational Sciences (NCATS).
